The whole screen tested about 290,000 compounds, of which about 3,000 (1%) were called active. For the sample, actives were picked, then their nearest neighbours and some compounds at random. Unmarked numbers belong to inactive results. Cut-off read from the data, not from the text of the source: active = inhibition mostly above about 36% (no sharp cut-off); inactive = mostly below about 34%.

The nature of this test: NOD1 signaling inhibitors, primary screen, cell-based, luminescence, uHTS (AID 1578).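 Note: HEK-293T reporter cells stimulated with the NOD1 agonist gamma-tri-DAP.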 As to conditions: NOD1-driven NF-kB luciferase reporter cells, at 4 µM, hits give high values.
Consider `CCOc1ccc(N2CC(C(=O)Nc3nnc(C4CCCCC4)s3)CC2=O)cc1` (configuration not stated), for which the inhibition (as a rule, the change of the read-out against control, counted positive when it falls) was -28.2%. The value for `CCC(C(=O)NC(C)c1ccccc1)C(=O)NC(C)c1ccccc1` (configuration not stated) was -9.8%; that for `O=c1cc(NS(=O)(=O)c2ccccc2)nc(SCc2ccc(Cl)cc2)[nH]1` was -1.1%. The value for `CCOc1ccccc1C(=O)N(Cc1sccc1C)C1CCS(=O)(=O)C1` (configuration not stated) was -17.4%; that for `Cc1cc(N2CC(C(=O)Nc3nccs3)CC2=O)ccc1C(C)C` (configuration not stated) was -22.4%; that for `Cc1nnc(NC(=O)c2sc3ccccc3c2Cl)s1` was -46.1%. On to `O=C(Nc1ccc(Cl)cc1)Nc1nnc(CSc2ccc(Cl)cc2)s1`, for which the inhibition was -8.9%.

`CC1CCCN(S(=O)(=O)c2ccc3oc(=O)ccc3c2)C1` (configuration not stated): the inhibition was -39.5%. Take `Cc1cc(C)c2c(N)c(C(=O)Nc3ncc(C)s3)sc2n1`: the inhibition was 92.5% (active). On to `O=C(COc1ccc2c3c(c(=O)oc2c1)CCC3)Nc1ccc(CN2CCOCC2)cc1`, for which the inhibition is -11.6%. `COc1ccc(CNCCC(c2ccc(OC(C)C)cc2)c2ccccc2OC)cc1OC` (configuration not stated): the inhibition is -0.9%.

`CCCCC(O)(CCCC)C(=O)NN(C(=O)CCl)c1ccccc1`: the inhibition is 8.2%. Next, `Cc1c(C(=O)NCCN(C)C)oc2ccc(S(=O)(=O)N3CCC4(CC3)OCCO4)cc12`: -12.2%; `Cc1[nH]n(-c2ccccc2)c(=O)c1C=Nc1cccc2cccnc12`: 45.4%. In the case of `CCCCCCc1cc2cc(C(=O)Nc3ccc(OC)cc3)c(=O)oc2cc1O`, the inhibition is -7.5%. Regarding `Cc1ccc(C(=O)Nc2nc(C)c(C)s2)o1`, the inhibition was -44.9%. Turning to `CCOC(=O)c1c(C)[nH]c(C(=O)CN2C(=O)NC(C)(CC(C)C)C2=O)c1C` (configuration not stated), the inhibition is -30.4%. Next, `CCc1c(C)c(C#N)c2nc3ccccc3n2c1N(C)C`: 2%; `COc1ccccc1N/C(N)=N/c1nc(CSc2ccc(C)cc2)cc(=O)[nH]1`: 53% (active).

Consider `COCCN=C1OC(=O)N2C(=O)C3=C4[C@@H](C[C@H]5C(=O)N(c6ccccc6)C(=O)[C@H]5[C@H]4[C@@]12Cc1ccccc1)[C@H]1C(=O)N(c2ccccc2)C(=O)[C@H]1[C@H]3C`, for which the inhibition is 4.5%.

As to `CCOc1ccc(NC(=O)CCNC(=O)Cn2ccc3ccccc3c2=O)cc1`, the inhibition is -20.7%. Consider `Cc1cc(=O)[nH]c(SC(C)C(=O)Nc2cccc3ccccc23)n1` (configuration not stated), for which the inhibition was -23.2%. Take `Cc1ccc(C2CC(c3cccs3)=NN2C(=O)CCl)cc1` (configuration not stated): the inhibition is 95.3% (active). Next, `CCC(C)NC(=O)C(Cc1ccccc1)n1cccc1` (configuration not stated): -8%; `CC1=NN(Cc2ccccc2)C(=O)C1C(c1ccncc1)C(C#N)C#N` (configuration not stated): 5.2%. With `Clc1ccccc1OCc1nn2c(-c3ccncc3)nnc2s1`, the inhibition was -2.2%. As for `O=C(Nc1ccncc1)c1c(F)c(F)c(F)c(F)c1F`, the inhibition is 11%. `CCCS(=O)(=O)N1CCCC(C(=O)Oc2ccc(OC)cc2)C1` (configuration not stated): the inhibition is -5.5%. With `COc1cc(/C=C2/SC(=S)NC2=O)ccc1OS(=O)(=O)c1ccc(C)cc1`, the inhibition is 93.4% (active).

With `CCOC(=O)CC1C(=O)NCCN1c1nc2ccc(C)cn2c(=O)c1/C=C1\SC(=S)N(C(C)CC)C1=O` (configuration not stated), the inhibition is 20.6%. Turning to `COc1cc2c(c(O)c1OC)-c1c(cc(OC)c(OC)c1OC)C[C@@H](C)[C@@H](C)C2`, the inhibition was 1.8%.

With `Cc1ccc(S(=O)(=O)c2nc(S(C)(=O)=O)sc2N2CCCCC2C)cc1` (configuration not stated), the inhibition was 55.1% (active).

On to `O=C(NCc1ccco1)Nc1ccc(OC(F)(F)F)cc1`, for which the inhibition was -6.5%. Turning to `Cc1nc([N+](=O)[O-])cn1CC(O)c1ccc(-c2ccccc2)cc1` (configuration not stated), the inhibition was -8.6%. In the case of `Cc1ccc(C(=O)NC2CC3CCC(C2)N3Cc2ccco2)cc1` (configuration not stated), the inhibition is -13.6%. Consider `O=C(Nc1ccccc1)C12CC3CC(C1)CC(n1cnc([N+](=O)[O-])n1)(C3)C2`, for which the inhibition is 1.9%. Consider `COc1cc(/C=N/NC(=O)c2sc(N)c(C#N)c2C)ccc1O`, for which the inhibition was -14.2%. The value for `COc1ccc(CC(=O)N2CCN(c3cccc(C)c3C)CC2)cc1` was -24.5%; that for `COc1ccc(NC(=S)N2c3ccccc3CC2C)cc1OC` (configuration not stated) was 30.4% (active). `COc1ccc(C2c3[nH]c4ccccc4c3CCN2CCCn2cccn2)c(C)c1C` (configuration not stated): the inhibition was -26.9%.

Regarding `O=C(c1ccc2nc(-c3ccco3)c(-c3ccco3)nc2c1)N1CCN(c2ccccc2)CC1`, the inhibition was 3.4%. For the compound `COc1ccccc1/C=C/C(=O)/C=C/c1ccccc1O`, the inhibition was 94.3% (active). Consider `Fc1ccccc1Cn1cnc(NC(=S)NCCc2ccccc2)n1`, for which the inhibition was 47.4% (active). Next, `O/N=C/c1ccccc1Oc1ccccc1`: 22.6%; `COc1ccccc1N=Nc1ccc(O)c2ncccc12`: -11.7%.

For the compound `CN(C)C(=O)CSc1cccc2cccnc12`, the inhibition is 85.5%. As for `O=C1C(=O)N(CCCN2CCOCC2)C(c2ccc([N+](=O)[O-])cc2)/C1=C(/O)c1ccc2c(c1)OCO2` (configuration not stated), the inhibition was -24.9%. Regarding `O=C(N/N=C/c1ccc([N+](=O)[O-])cc1)c1[nH]ncc1Br`, the inhibition is -5%. Take `COc1ccc(NC(=O)c2cc(-c3ccc(OC)c(OC)c3)on2)cc1OC`: the inhibition is -8.9%. In the case of `Cc1sc(NC(=O)CSc2nc(O)cc(=O)[nH]2)nc1-c1ccccc1`, the inhibition is -24.3%.

On to `Nc1nc(-c2ccccc2)c(C(=O)Nc2ccccc2)s1`, for which the inhibition is -28.9%.

As to `CCOc1ccc(CCNC(=O)COC(=O)C2CCN(S(=O)(=O)c3ccc(C)c(C)c3)CC2)cc1OCC`, the inhibition was -4.1%.

Regarding `CCOc1ccc(-c2[nH]ncc2Oc2cccc(OC)c2)c(O)c1`, the inhibition is 10.8%. For the compound `Cc1cccc(-n2ncc3c(N(C)C4CCCCC4)ncnc32)c1`, the inhibition is 27.6%.

On to `O=C(CCl)Nc1cccc(Oc2ccccc2)c1`, for which the inhibition is 75.3% (active). Regarding `O=C1N/C(=N\N=C\c2ccc3ncccc3c2)SC1Cc1ccc(SC(F)F)cc1` (configuration not stated), the inhibition was -44%. Consider `CC(C)CC(NC(=O)C1CCC(C)CC1)C(=O)N1CCN(c2ccccn2)CC1` (configuration not stated), for which the inhibition is 0.1%.

For `Nc1nc(SCC(=O)Nc2ncc(C(F)(F)F)cc2Cl)n[nH]1`, the inhibition was 65.2% (active). `CC1CCCC(NC(=O)Cc2ccc(Br)cc2)C1C` (configuration not stated): the inhibition was -21.4%. With `COc1ccc(C(=O)Nc2ccc3c(c2)CCCN3C(=O)c2cccs2)c(OC)c1`, the inhibition was 21.1%. The value for `Cc1ccc(S(=O)(=O)/N=C(\CN2CCOCC2)N2CCOCC2)cc1` was 0.6%; that for `O=C(CSc1ncnc2c1oc1ccccc12)NCc1ccco1` was 72.8% (active). On to `N#CCSc1nc2c(sc(=S)n2Cc2ccco2)c(=O)n1-c1ccc(F)cc1`, for which the inhibition is 66.5% (active).

Regarding `COCCC(=O)N1CCC(Oc2ccc(C(=O)N3C[C@H]4CC[C@H]3C4)cc2)CC1`, the inhibition was -33%.

On to `CCOC(=O)CSc1nc2c(sc(=S)n2Cc2ccco2)c(=O)n1-c1ccc(F)cc1`, for which the inhibition is 14.1%.

Consider `CCCOc1ccc(C(=O)CCN2CCCCC2)cc1`, for which the inhibition was 35.7%. Turning to `COc1ccc(C(=O)Nc2ccc(CN3CCCCC3)cc2)cc1`, the inhibition was -37.1%.

For the compound `COc1cc(/C=C2/CC/C(=C/c3ccc(O)c(OC)c3)C2=O)ccc1O`, the inhibition is 20.8%.

As to `COc1cc(C=O)ccc1OC(=O)c1ccc(C(C)C)cc1`, the inhibition is -9.5%. The value for `CN=c1scc(-c2cccs2)n1/N=C/c1ccc(O)c(O)c1O` was -24.6%. Take `COc1cccc(CNC(=O)CSCc2cnn(-c3ccccc3)c2-n2cccc2)c1`: the inhibition was 19.5%. Regarding `CCCCCCN1C=CC(=C2C(=O)c3ccccc3C2=O)C=C1`, the inhibition was 80.8% (active). For the compound `O=C1/C(=C/c2cccnc2)CCc2c1[nH]c1ccccc21`, the inhibition was 82% (active). Next, `CCN(CC)C(=O)CSc1nc2ccccc2c(=O)n1OC(C)C`: 8%; `Cc1ccc(-c2nc3cnccn3c2Nc2ccccc2)o1`: -18.2%; `CC(C)COP(=O)(c1ccc(N(C)C)cc1)C(O)c1ccc(N(C)C)cc1` (configuration not stated): 2.4%. For the compound `CC(=O)c1c(C)[nH]c(C(=O)Nc2ccccc2Cl)c1C`, the inhibition was -16.6%.

`CS(=O)(=O)N1CCN(C(=O)COc2ccc3ccccc3c2)CC1`: the inhibition was 6.1%. Take `COc1cc(NC(=O)CN(c2ccc(C)cc2)S(=O)(=O)c2c(C)noc2C)cc(OC)c1`: the inhibition is -34.4%. For the compound `CCc1ccc(NC(=S)N2CCN(S(=O)(=O)c3ccccc3)CC2)cc1`, the inhibition is -13.5%.

Take `O=C1CCc2cc(S(=O)(=O)N3CCC(C(=O)NCc4ccccn4)CC3)ccc2N1`: the inhibition is -15.8%. Take `CCOC(=O)c1cnc2ccc(C)cc2c1Nc1ccc(N2CCOCC2)cc1`: the inhibition is -17.2%. With `COc1ccccc1OC(=O)C1CC(=O)N(c2ccc(Cl)cc2)C1` (configuration not stated), the inhibition is -7.8%. As to `Clc1nc(-c2cccnc2)nc2scc(-c3ccccc3)c12`, the inhibition was -5%. As to `O=C(N/N=C/c1ccc(OC(=O)c2ccccc2Cl)cc1)c1ccccn1`, the inhibition is -55.2%. Consider `O=[N+]([O-])c1ccc(Cl)c(/C=N/n2c(COc3ccccc3)n[nH]c2=S)c1`, for which the inhibition is -22%. Next, `CCOc1ccc(CNC(=O)CCCC(=O)n2ncc3cc(C)ccc32)cc1`: -10.4%. With `Cc1onc(-c2c(F)cccc2Cl)c1C(=O)NC(=S)NC1CCS(=O)(=O)C1` (configuration not stated), the inhibition was -19.3%. As for `O=C(O)CCCN1C(=O)/C(=C\c2ccco2)SC1=S`, the inhibition was -3.5%. For `Cc1ccc(O)c(Nc2ncnc3ccc([N+](=O)[O-])cc23)c1`, the inhibition is 28.1%. Next, `O=C(O)C1CC1(c1ccccc1)c1ccccc1` (configuration not stated): -21.6%. Next, `CN(C)c1ccc(/C=N/Nc2cccc(C(=O)O)c2)cc1`: 72.1% (active); `c1ccc(-c2cc(-c3ccccc3)on2)cc1`: -10%; `Cc1c(C)n(CC(O)CN(CCO)CCO)c2ccccc12` (configuration not stated): -21.9%. Turning to `CS(=O)(=O)c1nc(-c2ccccc2)cc(-c2ccccc2)c1C#N`, the inhibition was 68.3% (active). As to `CCOC(=O)/C=C/C(=O)OCC(=O)NC(c1ccccc1)c1ccccc1`, the inhibition is 25.7%. The value for `O=C(NCCCn1ccnc1)/C(=C/c1ccccc1)NC(=O)c1ccccc1` was 32.8%.
